Measured values: PubChem BioAssay AID624330 (Southern Research Specialized Biocontainment Screening …, 2012)
The campaign covered roughly 340,000 compounds. About 2,100 (0.62%) were called active. Not all results are given here. Entries with a potency or affinity are not part of this list. Values without a mark were called inactive.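 The calls were made as follows: active = first-screen hits whose inhibition reached a set limit at any dose in the follow-up dose series; inconclusive = inhibition above the set first-screen limit but never retested; inactive = the rest.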

target: Rac GTPase-activating protein 1 (Homo sapiens) (UniProt Q9H0H5); assay: MgcRacGAP GTPase-activating activity inhibitors, confirmation, biochemical, ADP Hunter fluorescence, primary and confirmatory (AID 624330); details: MgcRacGAP-stimulated Rac1 GTP hydrolysis, at 30 µM, stronger effect = higher value, GST-tagged Rac1 F28L mutant substrate;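 also: fluorescence reports GDP produced by GAP-driven GTP hydrolysis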
Sequence (Q9H0H5 whole entry, looked up): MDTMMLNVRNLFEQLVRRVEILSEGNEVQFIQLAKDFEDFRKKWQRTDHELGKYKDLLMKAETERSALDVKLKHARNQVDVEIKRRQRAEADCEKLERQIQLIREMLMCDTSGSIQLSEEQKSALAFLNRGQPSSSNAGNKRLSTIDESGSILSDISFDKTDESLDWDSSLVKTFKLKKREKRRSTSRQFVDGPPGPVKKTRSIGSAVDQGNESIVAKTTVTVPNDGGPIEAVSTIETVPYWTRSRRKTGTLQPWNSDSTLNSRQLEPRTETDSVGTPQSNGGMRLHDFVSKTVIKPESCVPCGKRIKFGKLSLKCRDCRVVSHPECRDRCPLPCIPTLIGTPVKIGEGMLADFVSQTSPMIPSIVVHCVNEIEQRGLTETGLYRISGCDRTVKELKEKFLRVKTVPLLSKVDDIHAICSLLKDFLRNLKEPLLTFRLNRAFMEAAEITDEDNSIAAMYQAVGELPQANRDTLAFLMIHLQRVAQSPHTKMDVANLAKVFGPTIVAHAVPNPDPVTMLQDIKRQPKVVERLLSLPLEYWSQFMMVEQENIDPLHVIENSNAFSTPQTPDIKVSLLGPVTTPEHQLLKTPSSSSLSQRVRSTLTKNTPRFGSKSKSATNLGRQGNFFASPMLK

| SMILES | inhibition [%] |
| --- | --- |
| CC(C)(C)c1ccc(C(=O)NCC(=O)N2CCC3(CC2)NCCc2[nH]cnc23)cc1 | 11 |
| O=C(N/N=C/c1ccc(Br)cc1)c1ccccc1-n1cccc1 | 10.6 |
| COc1cc(/C=N/NC(=O)c2ccccc2O)ccc1OCC(=O)Nc1ccccc1 | 14.4 |
| CCOc1cc(/C=N/NC(=O)c2cc(C)n(-c3ccc(F)cc3)c2C)ccc1O | 16.4 |
| O=C(N/N=C/c1ccc[nH]1)c1ccccc1OCc1ccc(F)cc1 | 9.06 |
| O=C(COc1ccccc1-c1ccccc1)N/N=C/c1ccc2ccccc2c1 | 6.35 |
| Cc1cccc(/C=N\NC(=O)c2ccccc2-n2cccc2)c1 | 5.46 |
| O=C(N/N=C\c1ccccc1)c1ccccc1-n1cccc1 | 6.39 |
| O=C(N/N=C\c1ccc(O)c([N+](=O)[O-])c1)c1ccccc1-n1cccc1 | -4.94 |
| CC(=O)c1cccc(S(=O)(=O)NC2CCCCCC2)c1 | 1.69 |
| COc1ccc(C(C(=O)NC2CCCCC2)N(Cc2ccco2)C(=O)c2ccccn2)c(OC)c1 (stereo unspecified) | 10.7 |
| CCCN(CCC)C(=O)c1ccc2c(c1)S(=O)(=O)c1ccccc1C2=O | 6.12 |
| NC(=S)Nc1ccc(S(=O)(=O)c2ccc(NC(N)=S)cc2)cc1 | 10.8 |
| CC1(C)C(=O)OC(c2c3ccccc3cc3ccccc23)C(C)(C)C1=O (stereo unspecified) | 1.71 |
| CC(NS(=O)(=O)c1cccc(S(=O)(=O)c2ccccc2)c1)C(=O)O (stereo unspecified) | -5.11 |
| CCOC(=O)N1CCN(C(=O)c2cccc(S(=O)(=O)Nc3ccc(F)cc3)c2)CC1 | 4.83 |
| CCOC(=O)C1CCN(c2c(N3CCCC(C(=O)OCC)C3)c(=O)c2=O)CC1 (stereo unspecified) | 4.65 |
| CN(C)CCNC(=O)c1onc(CSc2nc3ccccc3[nH]2)c1C(=O)NCCN(C)C | 17.3 |
| Brc1ccc(-c2ccc(/C=N/Nc3nc4ccccc4[nH]3)o2)cc1 | 3.17 |
| COCCNC(=O)/C(C#N)=C/c1ccc(C(=O)O)cc1 | 0.25 |
| COc1cccc(C(=O)N2CCn3c2nc2ccccc23)c1 | 8.54 |
| O=C(Nc1nnc(C2CCCCC2)s1)C1CC(=O)N(c2ccc(F)cc2)C1 (stereo unspecified) | 3.31 |
| COc1ccc(NC(=O)CSc2ccc3ccccc3c2)cc1S(=O)(=O)N1CCCCC1 | 8.21 |
| Cc1ccc2nc(C)cc(N/N=C/c3cccc(O)c3)c2c1 | 14.1 |

| SMILES | inhibition [%] |
| --- | --- |
| COc1cccc2c(N/N=C/c3ccccc3)cc(C)nc12 | 11 |
| COc1cccc2c(N/N=C/c3ccc(O)c(O)c3)cc(C)nc12 | 27.1 |
| COc1ccc(/C=N/Nc2cc(C)nc3ccccc23)cc1 | 14.7 |
| N#Cc1nc(COc2ccc(F)cc2)oc1N1CCC(Cc2ccccc2)CC1 | 0.56 |
| N#Cc1ccc(N/N=C/c2ccccc2)c([N+](=O)[O-])c1 | 2.61 |
| Cc1sc(NC(=O)c2ccc(F)cc2)c(CN2CCCCCC2)c1C | 13.7 |
| CCn1c(CC(=O)Nc2ccc(Cl)c(Cl)c2)nnc1SCc1ccc(Cl)cc1 | 11.6 |
| Cc1sc2ncn(CC(=O)N3CCCCC3)c(=O)c2c1C | 6.45 |
| O=C(Nc1ccncc1)C1CC(=O)N(c2ccccc2)C1 (stereo unspecified) | 0.29 |
| CCN1C(=O)[C@H]2[C@@H](c3ccc(Cl)cc3)N3C(=O)CN(Cc4ccccc4)C(=O)[C@@]3(C)[C@H]2C1=O | 5.83 |
| CCOc1ccc(NCCC#N)cc1 | 30.3 |
| N#CCCNc1ccc(OCCC#N)cc1 | 11.4 |
| CCC(=O)Nc1cccc(C(=O)/C=C/c2cc(Br)ccc2OC)c1 | 7.87 |
| CCC(CO)N=C1CC(C)(C)CC(=O)/C1=C(/O)CCCN1C(=O)c2ccccc2C1=O (stereo unspecified) | 0.34 |
| COc1cc2nc(N3CCN(c4cc(C)ccc4C)CC3)nc(N)c2cc1OC | 4.78 |
| COc1cc2nc(N3CCN(C(=O)c4ccco4)CC3)nc(N)c2cc1OC | 17.7 |
| COC(=O)[C@H](CC(C)C)NC(=O)NCCCc1ccccc1 | 3.77 |
| O=C(CCNS(=O)(=O)c1cccc2nsnc12)NCCC1=CCCCC1 | 11.7 |
| Cc1cccc(OCC(=O)Nc2ccc3c(C)cc(=O)oc3c2)c1 | -2.83 |
| CC(=O)Nc1ccc(N2CCN(C(C)=O)CC2)cc1 | 8.62 |
| CC(=O)N1CCN(c2ccc([N+](=O)[O-])cc2)CC1 | 5.88 |
| Nc1nc(N2CCN(c3ccc(F)cc3)CC2)n[nH]1 | 12.1 |
| N#Cc1ccc(N2CCN(c3ccc(F)cc3)CC2)cc1 | 7.18 |
| Nc1ccc(N2CCCCC2)cc1N1CCCCC1 | 10.4 |

| SMILES | inhibition [%] |
| --- | --- |
| Cc1nn(-c2cc(N3CCCCC3)ccc2N)c(=O)c2ccccc12 | 12.5 |
| CN1CCN(c2ccc(C(=O)c3ccc(F)cc3)cc2)CC1 | 12.6 |
| CN1CCN(S(=O)(=O)c2ccc(N)cc2)CC1 | -0.77 |
| OCC1CCCN(C(=S)NCCc2ccccc2)C1 (stereo unspecified) | 2.94 |
| O=C(Cn1cnc2c(nnn2Cc2ccc(Cl)cc2)c1=O)NC1CCCC1 | 7.49 |
| COc1cc(SC)ccc1C(=O)OCC(=O)NCCC1=CCCCC1 | -5.82 |
| C=CCn1c(SC(C)C(=O)NC2CC2)nnc1-c1ccoc1C (stereo unspecified) | 4.4 |
| CCOc1cccc(C(=O)NNC(=O)C2C3C=CC(C3)C2C(=O)O)c1 (stereo unspecified) | 5.45 |
| CCCN1Cc2cccc(C(=O)NCCc3ccccc3)c2C1=O | 5.13 |
| Cc1ccc(-c2nn(-c3ccccc3)cc2C(=O)Nc2ccc(C)c(S(=O)(=O)N3CCOCC3)c2)cc1 | -2.39 |
| COc1ccc(C(CNS(=O)(=O)c2ccccc2)N2CCN(C)CC2)cc1 (stereo unspecified) | 1.91 |
| O=C(c1cccs1)N1CCN(c2ccccc2)CC1 | -0.45 |
| O=C(Nc1ccc(N2CCN(c3ccccc3)CC2)c(F)c1)C1CC1 | 5.36 |
| CCN1CCN(c2ccc(NC(=O)Cc3ccccc3)cc2)CC1 | 6.87 |
| O=C(c1cccs1)N1CCN(c2ccc(F)cc2)CC1 | 13.3 |
| O=C(CSc1ccccc1)Nc1ccc(N2CCN(c3ccccc3)CC2)c(F)c1 | 5.08 |
| CCN1CCN(c2ccc(NC(=O)c3ccc(Br)o3)cc2)CC1 | 8.5 |
| Cc1ccccc1C(=O)Nc1cc(NC(=O)c2ccccc2C)cc(C(=O)O)c1 | 10.1 |
| O=S(=O)(c1ccc(F)cc1)c1nc(-c2ccccc2)oc1N1CCOCC1 | 9.44 |
| CC(=O)c1cccc(NC(=O)Cn2cnc(S(=O)(=O)N3CCCCC3)c2)c1 | 2.19 |
| CCS(=O)(=O)N1Cc2ccccc2CC1C(=O)N(C)Cc1ccc(OC)cc1OC (stereo unspecified) | 5.19 |
| CCOc1cccc(-c2c(C(=O)N/N=C/c3ccc(C)s3)nnn2-c2nonc2N)c1 | 0.29 |
| COc1ccc(C2SCCN2S(=O)(=O)c2ccc(F)cc2)cc1OC (stereo unspecified) | 6.1 |
| O=C(NCCCN1CCCC1=O)c1cccc(S(=O)(=O)N2CCN(c3ccc(F)cc3)CC2)c1 | 1.69 |

| SMILES | inhibition [%] |
| --- | --- |
| COc1ccc(Nc2c3ccccc3nc3ccccc23)cc1 | 17.9 |
| COc1ccc2[nH]c(=O)c(CNc3ccccc3)cc2c1 | 9.73 |
| COc1cccc(CNc2cnc3ccccc3c2)c1O | 1.26 |
| COc1ccc(NC(=O)CSc2nc3ccccc3cc2Cc2ccccc2)cc1 | 3.45 |
| COc1ccc(C(=O)NCc2cc(C)nc3ccccc23)cc1 | -16.4 |
| CCOc1ccc(NCc2cc3cc(OC)ccc3[nH]c2=O)cc1 | 15.8 |
| COc1ccc(-c2cccc([C@H]3[C@@H]4C=CCC[C@@]4(C)C(=O)N3Cc3ccccc3)c2)cc1 | 12.4 |
| Cc1cccc(C(=O)Nc2cc(NC(=O)c3cccs3)ccc2C)c1 | 5.54 |
| CCOc1ccccc1CN1CCN(C2CCSCC2)CC1CCO (stereo unspecified) | 7.4 |
| CN(CC(=O)Nc1ccc(SC(F)F)cc1)C1CCCCC1 | 9.96 |
| Nc1ccc2cn[nH]c2c1 | 2.65 |
| Nc1ccc2nc(-c3cccc(-c4nc5ccc(N)cc5[nH]4)n3)[nH]c2c1 | 16.5 |
| COc1ccc(-c2cc(CCCC(=O)NCCc3ccc(OC)cc3OC)no2)cc1 | -0.07 |
| Cc1sc2nc(CN3CCOCC3)nc(N3CCC(C(N)=O)CC3)c2c1C | -3.61 |
| Cc1sc2nc(CN3CCOCC3)nc(Cl)c2c1C | 5.87 |
| CCC(=O)Nc1cccc(NC(=O)CSc2nc3c(c(=O)n(C)c(=O)n3C)n2C)c1 | 7.76 |
| O=C(COc1ccc2ccc(=O)oc2c1)N1CCc2ccccc21 | -9.6 |
| CC(N=c1ccccn1C(=O)Nc1cccc(C(F)(F)F)c1)c1ccco1 (stereo unspecified) | 2.17 |
| CN1CCN(CC(=O)NN(Cc2ccccc2)c2ccccc2)CC1 | 31.6 |
| CC(C)(O)C(=O)NN(Cc1ccccc1)c1ccccc1 | 4.09 |
| CCN(CC(=O)NC(=O)NCc1ccccc1)Cc1ccccc1 | 3.08 |
| O=C(CN1CCCCC1)NN(Cc1ccccc1)c1ccccc1 | 10.1 |
| CCCc1cc(=O)[nH]c(SCC(=O)c2cc(C)n(CC3CCCO3)c2C)n1 (stereo unspecified) | 4.29 |
| Cc1ccc(S(=O)(=O)NC(C)C(=O)N2CCOCCOCCOCCOCC2)cc1 (stereo unspecified) | 9.08 |
